Drawing on PubChem BioAssay (NCI), this text covers growth for 13 compounds.

Among the test systems are NCI-H23 lung; NCI-H226 lung; NCI-H322M lung; HOP-62 NSCLC; NCI-H460 lung; HOP-92 NSCLC; NCI-H522 lung; A549/ATCC NSCLC; 786-0 renal; COLO 205 colon.
What all share (test): NCI-60 one-dose screen, 48 h (100 = growth as untreated, 0 = no growth, -100 = all killed)
What all share (settings): 10 µM unless noted

About 83,000 compounds went through this panel and 20% of them were active in at least one assay; those are over-represented in the sample as a whole.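 How to read the values: 0–100, growth inhibition (40 = 60% inhibited); 0, no net growth; -100 to 0, cell death (-40 = 40% of starting cells died; -100 = all dead).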 A number with no mark means an inactive call. The source made the active and inactive calls. Rule for the calls: active = growth percent below 10; inactive = the rest.

As to `CC(=O)OC1Oc2cc(C)c(C)cc2-c2oc(=O)c(-c3cc4ccc(N(C)C)cc4oc3=O)cc21` (stereo not given), the growth was 46.9% in the assay on NCI-H23 lung; 59.2% in the assay on NCI-H226 lung; 78.9% in the assay with NCI-H322M lung; 82% in the assay with HOP-62 NSCLC; 65.4% in the assay with NCI-H460 lung; 77.8% in the assay on HOP-92 NSCLC. The growth with NCI-H522 lung was 60.5%; in the assay on A549/ATCC NSCLC it was 70.5%; in the assay on 786-0 renal, 74.1%; with COLO 205 colon, 96.4%.
With `CC1=N/C(=C\c2cccc(Br)c2)C(=O)O1`, the growth with NCI-H23 lung is 106%; in the assay with NCI-H226 lung, 106%; in the assay on NCI-H322M lung, 106%; in the assay with HOP-62 NSCLC it was 92.8%; in the assay with NCI-H460 lung, 106%; in the assay on HOP-92 NSCLC, 107%. For the same compound, the growth was 87.7% in the assay with NCI-H522 lung, 89.3% in the assay with A549/ATCC NSCLC, 102% in the assay with 786-0 renal and 106% with COLO 205 colon.
Regarding `Cc1csc2ccc(Cl)cc12`, the growth in the assay with NCI-H23 lung is 97.8%; in the assay with NCI-H226 lung, 104%; in the assay with NCI-H322M lung, 101%; in the assay on HOP-62 NSCLC it was 96.6%; in the assay with NCI-H460 lung it was 106%; in the assay with HOP-92 NSCLC it was 104%. The growth in the assay on NCI-H522 lung was 89%; in the assay with A549/ATCC NSCLC, 109%; in the assay with 786-0 renal it was 105%; with COLO 205 colon, 105%.
In the case of `COc1cc2c(cc1O)CCc1cc(O)cc(OC)c1-2`, the growth with NCI-H23 lung is 99.3%; in the assay on NCI-H226 lung, 87.4%; in the assay on NCI-H322M lung, 101%; in the assay with HOP-62 NSCLC it was 105%; in the assay with NCI-H460 lung, 93.8%; in the assay on HOP-92 NSCLC, 103%. In addition, the growth in the assay with NCI-H522 lung is 61.5%; in the assay with A549/ATCC NSCLC, 87.6%; in the assay on 786-0 renal, 97.1%; in the assay on COLO 205 colon, 110%.
With `O=C(CO[N+](=O)[O-])Nc1ccc(C(=O)/C=C/c2ccc3c(c2)OCO3)cc1`, the growth in the assay with NCI-H23 lung was 58.1%; in the assay with NCI-H226 lung it was 107%; with NCI-H322M lung, 108%; in the assay on HOP-62 NSCLC, 112%; with NCI-H460 lung it was 108%; with HOP-92 NSCLC, 77.3%. Moreover, the growth with NCI-H522 lung was 97.6%; with A549/ATCC NSCLC it was 88.9%; in the assay on 786-0 renal it was 109%; with COLO 205 colon, 113%.
On to `CC1=C(NCCN2CCCC2)C(=O)c2c(OCc3cccc(Cl)c3)cccc2C1=O`, for which the growth was 81.4% in the assay with NCI-H23 lung; 94.1% in the assay with NCI-H226 lung; 75.8% with NCI-H322M lung; 78.4% with HOP-62 NSCLC; 83.1% with NCI-H460 lung; 60.6% in the assay on HOP-92 NSCLC. For the same compound, the growth with NCI-H522 lung was 82.9%; in the assay with A549/ATCC NSCLC it was 77.2%; with 786-0 renal, 63.3%; with COLO 205 colon, 69.7%.
As to `CCN(CC)CC(O)c1cc(-c2ccc(Cl)cc2)nc2c(C)c(Cl)ccc12` (stereo not given), the growth in the assay on NCI-H23 lung was -89.3% (active); in the assay on NCI-H226 lung, -15.8% (active); in the assay with NCI-H322M lung, -82.5% (active); with HOP-62 NSCLC it was -100% (active); in the assay on NCI-H460 lung, -86% (active); in the assay with HOP-92 NSCLC it was -46.8% (active). The growth in the assay on NCI-H522 lung was -76% (active); in the assay with A549/ATCC NSCLC it was -85.8% (active); with 786-0 renal it was -95.9% (active); in the assay on COLO 205 colon, -100% (active).
`O=C(/C=C/c1ccc(Cl)cc1)c1ccc(O)c(CN2CCN(c3cc4c(cc3F)c(=O)c(C(=O)O)cn4C3CC3)CC2)c1`: the growth in the assay on NCI-H23 lung was 51.7%; in the assay on NCI-H226 lung, 67.3%; in the assay on NCI-H322M lung it was 72.8%; with HOP-62 NSCLC, 49.8%; with NCI-H460 lung it was 70.7%; in the assay with HOP-92 NSCLC it was 40.8%. Also, the growth with NCI-H522 lung was 45.2%; in the assay on A549/ATCC NSCLC it was 50%; with 786-0 renal, 55.1%; in the assay on COLO 205 colon, 136%.
For `COc1cc2cc(COc3nccc(-c4ccc(Cl)cc4)n3)c(=O)[nH]c2cc1OC`, the growth in the assay on NCI-H23 lung was 88.5%; with NCI-H226 lung it was 89.1%; in the assay on NCI-H322M lung, 79.6%; with HOP-62 NSCLC, 88.2%; with NCI-H460 lung, 86.2%; in the assay on HOP-92 NSCLC, 69.9%. Also, the growth in the assay with NCI-H522 lung is 108%; in the assay with A549/ATCC NSCLC, 67.5%; with 786-0 renal it was 80.9%; in the assay with COLO 205 colon it was 44.3%.
`COc1ccc2nc3cc(Cl)ccc3c(N3CCN(c4nccc(Nc5ccc(Cl)cc5)n4)CC3)c2c1`: the growth in the assay with NCI-H23 lung is 86.4%; in the assay on NCI-H226 lung it was 99.8%; in the assay with NCI-H322M lung it was 97.5%; with HOP-62 NSCLC it was 88.1%; with NCI-H460 lung, 67%; with HOP-92 NSCLC it was 34.8%. Further, the growth in the assay with NCI-H522 lung is 51.8%; in the assay with A549/ATCC NSCLC it was 76.4%; in the assay with 786-0 renal, 42.2%; in the assay with COLO 205 colon, 95.7%.
In the case of `O=C(Nc1nc(-c2ccccc2)cc(-c2ccc(Cl)cc2)n1)c1ccncc1`, the growth in the assay on NCI-H23 lung was 90.2%; in the assay on NCI-H226 lung it was 93.3%; in the assay with NCI-H322M lung, 95.6%; with HOP-62 NSCLC it was 97.6%; with NCI-H460 lung it was 98.7%; with HOP-92 NSCLC, 89.5%. In addition, the growth is 86.8% in the assay on NCI-H522 lung, 90.5% with A549/ATCC NSCLC, 92.8% in the assay on 786-0 renal and 103% with COLO 205 colon.
For the compound `CC(C)C1=C[C@@]23CC[C@@H]4[C@](C)(CCC[C@@]4(C)C(=O)OCC#CCN4CCCC4)[C@H]2C[C@@H]1[C@H]1C(=O)OC(=O)[C@H]13`, the growth is 94.9% in the assay on NCI-H23 lung; 96.1% in the assay with NCI-H226 lung; 88.5% in the assay with NCI-H322M lung; 91.9% in the assay on HOP-62 NSCLC; 103% in the assay with NCI-H460 lung; 94.1% in the assay with HOP-92 NSCLC. The growth in the assay with NCI-H522 lung is 78.7%; in the assay with A549/ATCC NSCLC, 98.4%; with 786-0 renal it was 103%; in the assay with COLO 205 colon it was 111%.
As for `N=c1c2ccccc2nc2n1CCCCC2`, the growth is 102% with NCI-H23 lung; 102% with NCI-H226 lung; 112% with NCI-H322M lung; 105% in the assay on HOP-62 NSCLC; 113% in the assay with NCI-H460 lung; 133% in the assay on HOP-92 NSCLC. Moreover, the growth with NCI-H522 lung was 116%; in the assay on A549/ATCC NSCLC it was 101%; in the assay on 786-0 renal, 119%; in the assay on COLO 205 colon, 104%.
